In this assay the target is PITX2 (Homo sapiens, UniProt Q99697 72-157). The assay is described as follows: PBM; 200 nM protein, PBS. The conditions noted are these: dsDNA, one strand shown.
As to AAGATAAT, the binding signal was 10.6 upbm affinity estimate (log intensity, higher = more binding, comparable within an allelic series).
In the case of CCTACGTC, the binding signal was 7.98 upbm affinity estimate (log intensity, higher = more binding, comparable within an allelic series).
Then CCGAGCAG, with 8.01 upbm affinity estimate (log intensity, higher = more binding, comparable within an allelic series).
Consider GAGATATC, for which the binding signal was 8.8 upbm affinity estimate (log intensity, higher = more binding, comparable within an allelic series).
For CTAAATCC, the binding signal was 12.4 upbm affinity estimate (log intensity, higher = more binding, comparable within an allelic series).
The value for AATCCAAT was 10.9 upbm affinity estimate (log intensity, higher = more binding, comparable within an allelic series); that for ACGCCGAG was 8 upbm affinity estimate (log intensity, higher = more binding, comparable within an allelic series); that for AGGGATAG was 9.94 upbm affinity estimate (log intensity, higher = more binding, comparable within an allelic series).
Then CTGGCCGC, with 8.13 upbm affinity estimate (log intensity, higher = more binding, comparable within an allelic series).
Then CAGTTCCG, with 8.03 upbm affinity estimate (log intensity, higher = more binding, comparable within an allelic series); and GCTCCACC, with 7.66 upbm affinity estimate (log intensity, higher = more binding, comparable within an allelic series).
For GCGGCGCC, the binding signal was 7.97 upbm affinity estimate (log intensity, higher = more binding, comparable within an allelic series).
GCGCTTAA: the binding signal is 11.1 upbm affinity estimate (log intensity, higher = more binding, comparable within an allelic series).
Then CAACGGGC, with 7.95 upbm affinity estimate (log intensity, higher = more binding, comparable within an allelic series); and ATCCTTAC, with 9.47 upbm affinity estimate (log intensity, higher = more binding, comparable within an allelic series).
With GGATTTAA, the binding signal was 12.5 upbm affinity estimate (log intensity, higher = more binding, comparable within an allelic series).
For CCTTCCAC, the binding signal was 8.11 upbm affinity estimate (log intensity, higher = more binding, comparable within an allelic series).
With CATTATTC, the binding signal was 9.49 upbm affinity estimate (log intensity, higher = more binding, comparable within an allelic series).
Regarding GTGCCAGA, the binding signal is 8.11 upbm affinity estimate (log intensity, higher = more binding, comparable within an allelic series).
The value for GAATATTA was 9.35 upbm affinity estimate (log intensity, higher = more binding, comparable within an allelic series); that for CACTAGTG was 8.21 upbm affinity estimate (log intensity, higher = more binding, comparable within an allelic series); that for AAGGGATT was 11.6 upbm affinity estimate (log intensity, higher = more binding, comparable within an allelic series).
In the case of AGAGCTCA, the binding signal was 9.42 upbm affinity estimate (log intensity, higher = more binding, comparable within an allelic series).
Then ACTTGATC, with 10.2 upbm affinity estimate (log intensity, higher = more binding, comparable within an allelic series); and AGGATTTA, with 12.4 upbm affinity estimate (log intensity, higher = more binding, comparable within an allelic series); and ATAGGCTC, with 9.54 upbm affinity estimate (log intensity, higher = more binding, comparable within an allelic series).
Take CGCCTGTC: the binding signal was 8.14 upbm affinity estimate (log intensity, higher = more binding, comparable within an allelic series).
With GCTTAGAA, the binding signal was 10.2 upbm affinity estimate (log intensity, higher = more binding, comparable within an allelic series).
The value for ACACCAGC was 8.12 upbm affinity estimate (log intensity, higher = more binding, comparable within an allelic series); that for AGCGTGGG was 8.14 upbm affinity estimate (log intensity, higher = more binding, comparable within an allelic series); that for ATACCTTA was 9.97 upbm affinity estimate (log intensity, higher = more binding, comparable within an allelic series).
For GAAGGTCA, the binding signal was 7.87 upbm affinity estimate (log intensity, higher = more binding, comparable within an allelic series).
GCATGCAC: the binding signal was 7.85 upbm affinity estimate (log intensity, higher = more binding, comparable within an allelic series).
The value for GAGATCAC was 9.79 upbm affinity estimate (log intensity, higher = more binding, comparable within an allelic series); that for ACGTGTCC was 8.04 upbm affinity estimate (log intensity, higher = more binding, comparable within an allelic series).
Then GCACGCCA, with 7.9 upbm affinity estimate (log intensity, higher = more binding, comparable within an allelic series); and CTAGCGAG, with 8.11 upbm affinity estimate (log intensity, higher = more binding, comparable within an allelic series); and AGATCCGG, with 9.62 upbm affinity estimate (log intensity, higher = more binding, comparable within an allelic series).
Turning to GACGGTGA, the binding signal is 8.15 upbm affinity estimate (log intensity, higher = more binding, comparable within an allelic series).
For the sequence AGATTTAT, the binding signal is 11 upbm affinity estimate (log intensity, higher = more binding, comparable within an allelic series).

The values above are taken from paper PMC11006913.
